Assay outcomes from PubChem.
Many of the other results were omitted from the sample, so hits are more common in it than they were.
Methyltransferases: Primary Screen for Target Class Profiling of Small Molecule Inhibitors of Methyltransferases; purified enzyme, MTase-Glo SAH luminescence; stronger effect = lower value; calls only at 40 µM; 3.9% of 25,000 active; AID 1745853, 2022; call rule not given here
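Each enzyme was assayed with SAM and its substrate. SAH formation detected by MTase-Glo luminescence; single-point 40 uM screen[…].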
MTase-Glo counter: counter-screen for methyltransferase inhibitors: coupling enzymes without methyltransferase; shares compounds with Methyltransferases; MTase-Glo coupled enzymes, SAH conversion luminescence, no MTase; Potency, µM (titrated, usually from 57.3 µM), without a hit: at the highest dose activity change, negative = inhibition, most hits filed as inhibitors; 6% of 180 active; active = well fitted inhibition curve with a large enough effect; note: potency is the fitted concentration of half-maximal effect
Numbers without * were called inactive; i = inactive; ? = inconclusive; + = active, no number; [ ] = dose if it differs, or a comment. % is set by controls: 0 for no effect and ±100 for the full control effect.

SMILES	Methyltransferases	others
c1ccc(CN2CCc3c(sc4ncnc(N5CCOCC5)c34)C2)cc1	+	MTase-Glo counter=-8%
COc1ccccc1CNC(=O)C1(C)Cn2nc(-c3ccccc3)cc2C(=O)N1c1ccc(Cl)cc1C (stereo not given)	i
CC(CCc1ccccc1)N1C(=O)c2cc3occc3n2CC1(C)C(=O)NC1CCCCCCC1 (stereo not given)	i
Cc1cnc(C2CC2)n1C1CCCN(Cc2ccccc2)C1 (stereo not given)	+	MTase-Glo counter=-5%
CCCC1=Nc2cc(C(=O)NCCCN3CCCCC3CC)ccc2Sc2ccc(C)cc21 (stereo not given)	+	MTase-Glo counter=-1%
CC1CCCC2OC2C(=O)c2c(O)cc(O)cc2CC(=O)O1 (stereo not given)	i
CCc1ccccc1NC(=O)Cn1nc2n(CC(C)C)c(=O)c3ccc(C(=O)NCC(C)C)cc3n2c1=O	i
COc1ccc2cc3n(c2c1)CC(C)(C(=O)NC1CCCCCC1)N(CC1CCCO1)C3=O (stereo not given)	i
Cc1cccc(-c2nnc3n(CCc4ccccc4)c(=O)c4ccccc4n23)c1	+
COc1ccc(S(=O)(=O)NCc2nc(-c3ccc(OC)c(OC)c3)no2)cc1	i
CCCCCCCC/C=C\CCCCCCCC(=O)NCCc1ccc(O)c(O)c1	i
COc1ccc(CNc2cc3c(cn2)CN(C)CCN3)cc1OC	+	MTase-Glo counter=0%[85.7 µM]
O=C(CCc1nnc2n(Cc3ccc(F)cc3)c(=O)c3ccccc3n12)NCCc1ccccc1	i
CCOc1ccccc1CN1C(=O)c2nc3ccccc3n2CC1(C)C(=O)NC1CCCCCC1 (stereo not given)	i
Cc1nccn1CCC1CCN(c2nccc(-c3ccccn3)n2)CC1	+	MTase-Glo counter=4%
COc1ccc(CN2CCCC(COc3ccccc3C(=O)NC3CC3)C2)c(OC)c1 (stereo not given)	+	MTase-Glo counter=-5%
CCCn1c(=O)c2ccccc2n2c(=O)n(Cc3ccc(F)cc3)nc12	i
CCCN1C(=O)c2c(C(=O)NCCc3cccs3)ncn2CC1(C)C(=O)NCc1ccc(F)cc1 (stereo not given)	i
Clc1cccc2c1NC(c1ccc(Br)cc1)C1CC=CC21 (stereo not given)	i
Cc1ccc(C(=O)Cn2nc3n(C(C)C)c(=O)c4ccc(C(=O)NC(C)C)cc4n3c2=O)c(C)c1	i
CC(C)NC(=O)c1ccc2c(=O)n(C(C)C)c3nn(CC(=O)c4ccc(F)cc4)c(=O)n3c2c1	i
O=C(CCc1nnc2n(Cc3ccc(F)cc3)c(=O)c3ccccc3n12)Nc1ccc(F)c(F)c1	i
CC1(C(=O)NC2CCCC2)Cn2c(cc3ccccc32)C(=O)N1Cc1cccnc1 (stereo not given)	i
c1ccc(CNc2cc(-c3cc(N4CCCCC4)ncn3)c3cc[nH]c3n2)nc1	+	MTase-Glo counter=-9%
COc1ccnc(-c2nnc3ccc(Nc4cc(OC)c(OC)c(OC)c4)nn23)c1	+	MTase-Glo counter=-4%[85.7 µM]
SMILES	Methyltransferases	others
CCc1ccc(S(=O)(=O)c2nnn3c2nc(NC2CC2)c2cc(Cl)ccc23)cc1	i
O=C(c1ccc(OCCCc2cnc[nH]2)cc1)C1CC1	i
CCC(C)NC(=O)c1ccc2c(=O)n(C)c3nn(Cc4cccc(F)c4)c(=O)n3c2c1 (stereo not given)	i
COC(=O)c1cc(COc2ccc3c(-c4ccccc4)cc(=O)oc3c2C)c(C)o1	i
Cc1cc2c(cc3n2CC(C)(C(=O)NC2CCCCC2)N(Cc2cccs2)C3=O)o1 (stereo not given)	i
Cc1cc(C)cc(N2C(=O)CSc3c(c4ccccc4n3C)C2C(=O)NCc2ccc(F)cc2)c1 (stereo not given)	i
CC1(C(=O)NC2CCCCCC2)Cc2ccccc2C(=O)N1Cc1ccccc1Cl (stereo not given)	i
COc1cc2ncnc(N3CCC(Oc4cnc5ccccc5n4)C3)c2cc1OC (stereo not given)	i
Cc1ccc(NC(=O)CSc2nnc3n(CCC(C)C)c(=O)c4ccccc4n23)cc1	i
CC1OC(OC2C(OC(=O)[C@]34CCC(C)(C)C[C@H]3C3=CCC5[C@@]6(C)CC[C@H](OC7OC(C(=O)O)C(O)C(O)C7O)C(C)(C)C6CC[C@@]5(C)[C@]3(C)CC4O)OC(CO)C2O)C(O)C(O)C1OC1OCC(O)C(O)C1O (stereo not given in full)	+
O=C(CCCCCCC(=O)Nc1ccccc1)NO	i
C=C1C(=O)O[C@@H]2C[C@H](C)[C@@]3(O)C=C(C(C)=O)[C@]4(CC3C[C@H]12)C(=O)O[C@H]1C[C@@H](C)C(CCC(C)=O)=CC[C@H]14 (stereo not given in full)	i
CSc1cccc(N2C(=O)CSc3c(c4ccccc4n3C)C2C(=O)NCc2ccc(F)cc2)c1 (stereo not given)	i
CCCn1c(=O)c2ccc(Cl)cc2n2c(=O)n(CC(=O)Nc3ccc(CC)cc3)nc12	i
CCCCNC(=O)c1cccc(-c2cc(N3CCN(C)CC3)nc(N)n2)c1	+	MTase-Glo counter=-1%
Cc1ccc(Cn2c(=O)c3ccc(C(=O)NC(C)C)cc3n3c(SCC(=O)NC(C)C)nnc23)cc1	i
CCCN1C(=O)c2c(C(=O)NCCCc3ccccc3)ncn2CC1(C)C(=O)NC1CCCC1 (stereo not given)	i
CCOC(=O)c1cc2n(n1)CC(C)(C(=O)NCc1ccc(C)cc1)N(Cc1ccccc1OC)C2=O (stereo not given)	i
O=C(CCn1ccc2cc(S(=O)(=O)N3CCCCC3)ccc21)NCc1ccccc1Cl	i
CCCn1c(=O)c2ccc(Cl)cc2n2c(SCC(=O)Nc3ccccc3F)nnc12	i
CC(C)CCn1c(=O)c2ccc(C(=O)NCC(C)C)cc2n2c(=O)n(Cc3cccc(F)c3)nc12	i
CC(C)c1cc2n(n1)CC(C)(C(=O)NC1CCCCC1)N(Cc1ccccc1Cl)C2=O (stereo not given)	i
CN(C)C[C@@H]1CN(S(C)(=O)=O)C[C@H]1NC(=O)c1ccc2[nH]ccc2c1	i
Cn1c2c(c3ccccc31)C(C(=O)NCc1ccc(F)cc1)N(CCC1=CCCCC1)C(=O)CS2 (stereo not given)	i
COc1ccccc1CNC(=O)C1(C)Cn2nc(-c3ccccc3)cc2C(=O)N1Cc1cccc(C)c1 (stereo not given)	i
SMILES	Methyltransferases	others
COc1ccccc1CNC(=O)C1c2c(n(C)c3ccccc23)SCC(=O)N1c1ccc2c(c1)OCO2 (stereo not given)	i
CCCn1c(=O)c2ccc(C(=O)NCC(C)C)cc2n2c(SCC(N)=O)nnc12	i
Cc1ccc(Cn2c(=O)c3ccccc3n3c(CCC(=O)N4CCC(Cc5ccccc5)CC4)nnc23)cc1	i
COc1cc(C(CO)C(OC2OC(CO)C(O)C(O)C2O)c2ccc(O)c(OC)c2)ccc1O (stereo not given)	i
CCNc1nc2c(s1)C(c1cccc(F)c1)CC(=O)N2 (stereo not given)	+	MTase-Glo counter=?
CCCn1c(=O)c2ccc(C(=O)NC(C)C)cc2n2c(=O)n(CC(=O)Nc3cccc(CC)c3)nc12	i
OC1(Cn2ccnc2)CCN(Cc2ccccc2Cn2cccn2)CC1	+	MTase-Glo counter=-1%
COc1cc(C(=O)OC[C@H]2O[C@@H](OC(C)(C)C(=O)O)[C@H](O)[C@@H](O)[C@@H]2O)cc(OC)c1O	i
CCCCCNC(=O)c1ccc2c(=O)nc3c(-c4ccc(OC)cc4)n[nH]n3c2c1	i
O=C(Nc1ccc([N+](=O)[O-])cc1Cl)c1cc(Cl)ccc1O	i
C=Cc1ccc(Cn2nc3n(C(C)C)c(=O)c4ccc(C(=O)NC(C)C)cc4n3c2=O)cc1	i
COC(=O)c1ccc(COc2cc3oc(=O)cc(-c4ccccc4)c3cc2Cl)cc1	i
Cc1ccc(-c2ccc(N)nc2)c2cccnc12	+	MTase-Glo counter=-6%
CC(C)C1c2cccn2CCN1C(=O)Nc1cccc(C(F)(F)F)c1 (stereo not given)	i
